Compound activity from PubChem.
Most compounds without a hit are left out; they make up all but 4.4% or so of the library.
D1 potentiator: human D1 dopamine receptor positive modulation | P21728 | HEK293 TREx D1 cells, calcium flux, dopamine EC20 potentiation | potentiation, % at 10 µM | 360,000 compounds, 0.036% hits; in the data active means potentiation above about 30%
USP1 inh: inhibitors of human USP1/UAF1 deubiquitinase | Potency, µM (top dose mostly 57.1 µM), hits mostly inhibitors | 390,000 compounds, 0.23% hits | recombinant USP1/UAF1, Ub-Rhodamine cleavage fluorescence | O94782; active means well fitted inhibition curve with a large enough effect; inconclusive means small, poorly fitted or top-dose-only effect; inactive means no such curve, though single readings can be large or run the other way; further: nearly all actives have a fitted effect of over 60% in size
Target sequence (O94782 whole entry, looked up): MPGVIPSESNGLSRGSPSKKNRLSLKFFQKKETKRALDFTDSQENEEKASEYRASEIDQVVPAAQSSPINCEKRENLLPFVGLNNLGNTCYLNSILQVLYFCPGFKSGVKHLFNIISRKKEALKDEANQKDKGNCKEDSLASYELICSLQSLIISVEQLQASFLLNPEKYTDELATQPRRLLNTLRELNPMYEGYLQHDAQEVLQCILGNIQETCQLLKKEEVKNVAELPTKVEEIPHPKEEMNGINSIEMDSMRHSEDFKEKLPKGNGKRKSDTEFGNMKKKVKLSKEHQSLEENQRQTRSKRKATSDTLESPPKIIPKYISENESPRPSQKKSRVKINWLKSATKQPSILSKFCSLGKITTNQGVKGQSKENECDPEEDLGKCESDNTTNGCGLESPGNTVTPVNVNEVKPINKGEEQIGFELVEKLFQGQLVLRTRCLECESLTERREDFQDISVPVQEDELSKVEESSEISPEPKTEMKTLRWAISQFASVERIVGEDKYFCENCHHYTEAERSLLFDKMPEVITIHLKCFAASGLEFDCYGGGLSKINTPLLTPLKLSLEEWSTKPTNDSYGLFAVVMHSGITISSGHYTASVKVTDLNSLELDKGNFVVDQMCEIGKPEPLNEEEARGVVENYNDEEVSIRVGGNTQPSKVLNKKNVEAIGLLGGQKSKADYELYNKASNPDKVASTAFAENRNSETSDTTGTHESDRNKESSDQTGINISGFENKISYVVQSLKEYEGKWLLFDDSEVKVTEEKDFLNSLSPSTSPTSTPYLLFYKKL
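High-throughput fluorogenic screen: 1nM USP1/UAF1 complex, Ub-Rho substrate 150nM final, 50mM HEPES pH 7.8 with 0.5mM EDTA, 0.1 mg/ml BSA, 1mM TCEP and 0.01% Tween-20.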
D1 antag: antagonists of human D1 dopamine receptor | AID 504652 | activity change, negative = inhibition, % at 10 µM | P21728 | 360,000 compounds, 3.2% hits | HEK293 TREx D1 cells, calcium flux, dopamine EC80; active compounds read low; in the data active means activity change below about -30%
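Allosteric or orthosteric antagonism assessed as attenuation of the calcium response to EC80 dopamine, added 180 s after compound, in induced HEK293 Trex D1 cells loaded with no-wash calcium dye.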
D1 ag: activates the human D1 dopamine receptor; P21728; HEK293 T-REx D1 cells, calcium flux, agonist mode; activation, % at 2 µM; 360,000 compounds, 1% hits
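Tetracycline-induced HEK293 TREx D1 cells, force-coupled to calcium signalling, were dye-loaded with a no-wash calcium kit. Compound was pin-added after a 10 s baseline. Fluorescence was read kinetically at 1 cycle/s for 180 s, with calcium rises flagged as agonism.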
TRHR ag: TRH receptor (human) agonism; P34981; TRHR cells, calcium flux fluo-8, FDSS agonist mode; 360,000 compounds, 0.18% hits; activation, % at 2 µM
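Fluo-8-loaded TRHR cells; 10 s baseline, compound added, kinetic Ca2+ fluorescence read 1/s, agonist mode.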
TRHR PAM: allosteric enhancers of human TRH receptor | P34981 | 360,000 compounds, 0.66% hits | TRHR cells, fluo-8 calcium fluorescence, EC20 TRH enhancement | enhancement, % at 2 µM; in the data active means enhancement above about 30%
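TRHR-expressing cells loaded with fluo-8 calcium dye were read kinetically (ex 480/em 530) during compound addition, then stimulated with an EC20 of TRH (10 nM final). Enhancement of the Gq-mediated intracellular calcium response was scored.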
Of the large screens only hits and unclear results are named; the others gave an inactive call; ! = a repeat was not active. Unless noted, no stated cut-off is given here; in the data, active means activation above about 30%; inactive means the rest.

COC(=O)C1=C(c2ccc(F)cc2F)C[C@@H]2CC[C@H]1N2C(=O)N1CCC(O)(c2ccc(Cl)cc2)CC1	D1 antag -46.2
Cc1cc(OCc2ccc([N+](=O)[O-])cc2)c2c3c(c(=O)oc2c1)CCCC3	D1 antag -30.1
COC(=O)C1=C(c2ccc(F)cc2OCc2ccccc2)C[C@@H]2CC[C@H]1N2C(=O)NCc1ccccc1	none
Nc1c2c(nc3sc4c(c13)CCCCC4)CCCC2	D1 antag -41.6
O=S1(=O)N(CCN2CC=C(c3c[nH]c4cc(F)ccc34)CC2)c2cccc3c2N1CCC3	D1 antag -40.9
O=C(c1cc(F)ccc1F)C1CCCN(Cc2cc(Cl)ccc2O)C1 (stereo unspecified)	TRHR PAM 34.4
O=C(c1ccc2c(c1)OCO2)C1CCCN(Cc2ccc(F)c(F)c2)C1 (stereo unspecified)	D1 antag -34.4
COC(=O)C1=C(c2ccc(C(C)=O)cc2)C[C@@H]2CC[C@H]1N2C(=O)NC(C)C	D1 antag -91.3
CNC(=S)N1CCn2cccc2C1c1cccnc1 (stereo unspecified)	D1 antag -32.7
Cc1ccccc1CN1C(=O)CN=C(c2ccccc2)c2cc(Cl)ccc21	none
COc1ccc(CCNCc2ccncc2)cc1OC	none
Fc1ccccc1N1CCN(Cc2c(F)cccc2F)CC1	TRHR PAM 37.5
O=C1NC(=O)N(Cc2ccccc2)C(=O)/C1=C\c1ccco1	D1 antag -32.0
Cc1cccc(-n2c(/C=C/c3cn(C)c4ccccc34)nc3ccccc3c2=O)c1	USP1 inh inconclusive
CC(C)c1ccc(NC(=O)c2ccc3c(c2)CCN3S(=O)(=O)c2ccccc2)cc1	USP1 inh inconclusive
CCC12CN3CC(CC)(CN(C1)C3c1c(C)[nH]c(=O)[nH]c1=O)C2=O (stereo unspecified)	none
COC(=O)C1=C(c2ccc(Cl)c(C(F)(F)F)c2)C[C@@H]2CC[C@H]1N2C(=O)N1CCOCC1	none
CCCCNC(=S)N1CCn2cccc2C1c1cccnc1 (stereo unspecified)	none
COC(=O)C1=C(c2ccccc2OCc2ccccc2)C[C@@H]2CC[C@H]1N2C(=O)NCCc1ccc(F)cc1	D1 antag -38.9
O=C(OCC(=O)c1ccc([N+](=O)[O-])cc1)/C(=C/c1ccc(Cl)cc1)NC(=O)c1ccccc1	D1 antag -34.1
CN1C(CC(O)c2ccccc2)CCCC1CC(O)c1ccccc1 (stereo unspecified)	D1 antag -44.9
O=[N+]([O-])c1ccc(N2CCNCC2)cc1N1CCCCC1	none
OC(CNC1CCCCCCC1)c1ccccc1 (stereo unspecified)	none (no result: USP1 inh)
COC(=O)C1=C(c2ccc(C(C)=O)cc2)C[C@@H]2CC[C@H]1N2C	none
COc1ccc2[nH]c(C)c(CCNCc3cc(OC)c(OC)c(OC)c3)c2c1	none
N#Cc1cccc(NC(=O)CSc2nc3c(cc2C#N)N2CCC3CC2)c1	none
O=C(COc1ccccc1Cl)N1CCN(CCc2ccccn2)CC1	none
COc1ccc(CN2CCCC(C(=O)c3ccc(Cl)cc3)C2)c(OC)c1 (stereo unspecified)	D1 antag -34.9
CCCOc1ccc(C2SCC(=O)Nc3c2c(C)nn3-c2cccc(C)c2)cc1OC (stereo unspecified)	none
Cc1ccc(C(C)C)c(OCCn2c(=O)oc3ccccc32)c1	USP1 inh inconclusive, D1 ag 37.3
COC(=O)C1=C(c2ccc(-c3ccccc3)c(F)c2)C[C@@H]2CC[C@H]1N2C(=O)NCCO	D1 antag -39.9
O=C(c1cc(F)ccc1F)C1CCCN(Cc2ccc3nonc3c2)C1 (stereo unspecified)	D1 antag -30.6
COc1cccc(-n2c(/C=C/c3ccccc3O)nc3ccccc3c2=O)c1	none
O=C(CNC(=O)c1cccs1)OCC(=O)c1ccc([N+](=O)[O-])cc1	USP1 inh inconclusive
CCN(CC)c1ccc(/C=C2\C(=O)NC(=O)N(Cc3ccco3)C2=O)cc1	D1 antag -45.7
Cc1ccc(-c2nc(CN3C(=O)CN=C(c4ccccc4)c4ccccc43)c(C)o2)cc1	none
COC(=O)C1=C(c2ccc(Cl)c(C(F)(F)F)c2)C[C@@H]2CC[C@H]1N2C(=O)N1CCCC1	D1 antag -41.6
CN(C)/C=c1\sc2c(C#N)cc(C(=O)c3ccc(Br)cc3)n2c1=O	D1 antag -50.7
COC(=O)C1=C(c2ccc(F)cc2OCc2ccccc2)C[C@@H]2CC[C@H]1N2C(=O)N1CCC(O)CC1	TRHR PAM 36.6
CN1C(=O)C(=Cc2sc(=O)n(-c3ccccc3)c2N2CCCCC2)C(=O)N(C)C1=O	USP1 inh inconclusive, D1 ag 67.5
Cc1cccc(-n2c(O)c(/C=C3/C(c4ccccc4)=Nc4ccccc43)c(=O)[nH]c2=O)c1	USP1 inh inconclusive
COc1ccc(O)c(CN2CCCC(C(=O)c3sccc3C)C2)c1 (stereo unspecified)	none
Cc1ccccc1-n1c(O)c(/C=C2/C(c3ccccc3)=Nc3ccccc32)c(=O)[nH]c1=O	D1 antag -50.5
Cc1cc2c(C(C)C)c(O)c(O)c(C=O)c2c(O)c1-c1c(C)cc2c(C(C)C)c(O)c(O)c(C=O)c2c1O	D1 ag 34.4! (no result: USP1 inh)
O=[N+]([O-])c1ccc(N2CCCCCC2)c2nonc12	USP1 inh 28.2µM, D1 ag 526.5, TRHR ag 142.1
Nc1cc(N2CCNCC2)c([N+](=O)[O-])cc1Cl	D1 antag -41.9
Nc1c(C(=O)Nc2ccc(Br)cc2F)sc2nc3c(cc12)N1CCC3CC1	D1 antag -31.7
CC(C)(C)P(=O)(NCc1ccccc1)c1ccccc1 (stereo unspecified)	none
N=C1/C(=C\c2ccc(OC(=O)c3ccccc3Cl)cc2)C(=O)N=C2SC(N3CCOCC3)=NN12	USP1 inh inconclusive
O=C(COc1cccc(Cl)c1)N1CCN(CCc2ccncc2)CC1	none
c1cncc(CNC2=NCCCCC2)c1	D1 antag -46.6
COc1ccc(CCNCc2ccc(Br)cc2)cc1OC	D1 ag 42.9
N#CCN1CCN(c2ccc(C(F)(F)F)cc2)CC1	D1 antag -50.2
COc1cccc(C(=O)C2CCCN(Cc3ccc4nonc4c3)C2)c1 (stereo unspecified)	none
Cn1c(O)c(C=Nc2ccc(Br)cc2)c(=O)n(C)c1=O	none
CCC1(CC)C(=O)NC(=Nc2cccc(C(F)(F)F)c2)NC1=O	D1 ag 30.6
COc1ccc(CNCCc2c(C)[nH]c3ccc(OC(F)(F)F)cc23)c(OC)c1	D1 antag -55.3, D1 ag 99.2
CCN(CC)c1ccc(/C=C2/C(=O)NC(=O)N(CC3CCCO3)C2=O)cc1 (stereo unspecified)	none
